Measured values as given in PubChem BioAssay (Tox21).
Results filed as inconclusive are left out. Unmarked numbers belong to inactive results. Calls come from the whole dose curve; as a rule, active = well fitted cell-killing curve with a large enough effect in the repeat runs; inconclusive = weak or mixed curves; inactive = flat fitted curve, though single readings scatter.

Experiment: qHTS RealTime-Glo MT Cell Viability Assay in HepG2 cells - 8 hour (AID 1224873); note: nearly all actives have a fitted effect of over 55% in size
Settings: RealTime-Glo luminescence; series mostly up to 76.8 µM; viability change, negative = cytotoxic: at the top concentration
Description: National Center for Advancing Translational Sciences [NCATS]
NIH Chemical Genomics Center [NCGC]
U.S. Environmental Protection Agency [EPA]
National Institutes of Environmental Health Sciences [NIEHS]
National Toxicology Program [NTP]
U.S. Food and Drug Administration [FDA]
Measure of cell viability is critical in the cell-base assay. Analysis of cell viability is necessary for the characterization of cell responses to cytotoxic drugs and environmental stress. A RealTime-Glo MT Cell Viability Assay to monitor cell viability in real time of continues cell culture during 40 hours of compound treatment was used to screen Tox21 10K library compounds in HepG2 cells. The RealTime-Glo MT Cell Viability Assay is a nonlytic, homogeneous, bioluminescent method to measure cell viability in real time using a simple, plate-based method. The assay involves adding NanoLuc luciferase and a cell-permeant prosubstrate to cells in culture. Viable cells reduce the proprietary prosubstrate to generate a substrate for NanoLuc luciferase. This substrate diffuses from cells into the surrounding culture medium, where it is rapidly used by the NanoLuc Enzyme to produce a luminescent signal. The signal correlates with the number of viable cells, making the assay well suited for cytotoxicity studies.
Tox21 Assay Protocol Summary:
The mixture of HepG2 cell suspension and reagents were dispensed at 600cells/6 ul/well in 1536-well tissue culture treated black solid bottom plates using a Multidrop dispenser. After the assay plates were incubated at a 37 C/5% CO2 incubator for 5 hours, 23 nL of compounds dissolved in DMSO, positive and negative controls was transferred to the assay plate by a pintool work station. The plates were incubated at 37 C for 40 hours. The luminescence intensity were measured at 0h, 8h, 16h, 24h, 32h and 40h time points using ViewLux plate reader during compound treatment.
% is set by controls: 0 for no effect and ±100 for the full control effect.

SMILES | viability change, negative = cytotoxic
O=C(Oc1ccc(Br)cc1)N1CCN2CCC1CC2 | 4.8%
CC(=O)Nc1cc([As](=O)(O)O)ccc1O | 1.27% [at 35.3 µM]
COC(C)(C)C | 1.39%
N#CCBr | 1.61%
CNC(=O)Oc1ccc(N(C)C)c(C)c1 | 1.05%
CC(=O)[C@H]1CC[C@H]2[C@@H]3CC[C@H]4C[C@H](O)CC[C@]4(C)[C@H]3C(=O)C[C@]12C | -0.63% [at 35.3 µM]
CCC(C)n1c(=O)[nH]c(C)c(Br)c1=O (stereo not given) | 2.54%
COc1cc(OC)nc(NC(=O)NS(=O)(=O)c2ncccc2C(=O)N(C)C)n1 | 0.478%
O=C(NCO)NCO | 0.648%
N#CCCC#N | -3.69%
Fc1cc(Br)ccc1CBr | 0.607% [at 35.3 µM]
ClC(Cl)Br | 1.18%
O=[N+]([O-])c1cccc2c([N+](=O)[O-])cccc12 | -17.7%
ClC(Cl)C(Cl)Cl | 1.79%
CNC(=O)O/N=C(\C)SC | 0.439%
OCCSCSCCO | 4.4%
CC(=O)CCc1ccc2c(c1)OCO2 | 5.99%
CCCCCCI | -15%
CCCSC(=O)N(CCC)CCC | 3.69%
O=C1OC(CCN2CCCCC2)OC1(c1ccccc1)c1ccccc1 (stereo not given) | -14.1% [at 35.3 µM]

SMILES | viability change, negative = cytotoxic
CNC(=O)Oc1cccc(C(C)C)c1 | 3.34%
CC(C)[N+](=O)[O-] | -0.201%
O=[N+]([O-])c1cccc2cccnc12 | -3.76%
CCCCCCBr | -0.189%
Cc1cc(C)nc(Nc2ccccc2)n1 | 1.57%
Cc1ncc2n1-c1ccc(Cl)cc1C(c1ccccc1F)=NC2 | -9.62% [at 35.3 µM]
CC(C=O)Cc1ccc2c(c1)OCO2 (stereo not given) | 3%
CCCSP(=S)(OCC)Oc1ccc(Cl)cc1Cl (stereo not given) | -11.9%
C[N+](C)=CCl | 1.56%
CCCCC(=O)Cl | 0.794%
N#Cc1c(Cl)cccc1Cl | 2.89%
c1ccc(N2CCNCC2)cc1 | 3.19% [at 35.3 µM]
COP(N)(=S)Oc1ccccc1C(=O)OC(C)C (stereo not given) | 2.45%
CC(=O)C(Cl)Cl | 2.3%
CC1(C(=O)Nc2ccc(O)c(Cl)c2Cl)CCCCC1 | -10.4%
Nc1cc2c3c(c1)C(c1ccccc1)=N[C@@H](NC(=O)c1cccnc1)C(=O)N3CC2 | -2.99%
NC1=NC(=O)C(c2ccccc2)O1 (stereo not given) | 3.92% [at 35.3 µM]
CCC/C(=N\OCC)C1=C(O)CC(CC(C)SCC)CC1=O (stereo not given) | -0.174%
Cc1nc(N)nc(N)n1 | 1.24%
OC(c1ccccc1)(c1ccccc1)C1CCNCC1 | -11% [at 35.3 µM]
